The values that follow come from article PMC7862700, “An all-to-all approach to the identification of sequence-specific readers for epigenetic DNA modifications on cytosine”.

Holding throughout (test): DAPPL (digital affinity profiling via proximity ligation, sequencing); 10 mM Tris-HCl pH 7.5, 50 mM NaCl, 1 mM DTT, 4% glycerol, room temperature, 30 min; GST-TFs on glutathione beads, 16-mer random dsDNA library, 0.1% formaldehyde crosslink after washing; high values mean tight binding
One assay has as its target T1, FEV (Homo sapiens, UniProt Q99581 1-238).
T1 sequence: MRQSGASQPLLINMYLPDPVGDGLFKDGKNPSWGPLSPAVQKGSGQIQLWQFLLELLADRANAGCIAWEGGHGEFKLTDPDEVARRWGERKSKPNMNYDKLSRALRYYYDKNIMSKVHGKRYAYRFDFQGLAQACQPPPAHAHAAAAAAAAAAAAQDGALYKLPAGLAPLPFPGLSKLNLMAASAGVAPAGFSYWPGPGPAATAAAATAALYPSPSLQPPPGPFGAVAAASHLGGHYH
The following applies: protein: recombinant; tags: N-terminal GST; dsDNA, one strand shown. An outline of the steps: (§1)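 Yeast served to express human transcription factors as GST fusions, which were then captured on glutathione beads and labelled with DNA barcodes. Pooled with a tag-only sample, they were incubated with 200 nmole of a 16-mer random double-stranded DNA library for 30 min at room temperature in Tris/NaCl/DTT/glycerol buffer, washed, crosslinked with 0.1% formaldehyde, ligated by proximity, amplified by PCR and sequenced. Dividing each hexamer's read frequency for a factor by its frequency for the tag-only sample gives the binding signal.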

The target of the next assay is ETV5 (Homo sapiens, UniProt P41161 1-510). To be noted: protein: recombinant; tags: N-terminal GST; dsDNA, one strand shown. An outline of the steps:
as §1

The next assay deals with HSF1 (Homo sapiens, UniProt Q00613 1-529). The following applies: protein: recombinant; tags: N-terminal GST; chain copies: 3; dsDNA, one strand shown. In short, it runs like this:
as §1

Another assay concerns the target T2, SPIC (Homo sapiens, UniProt Q8N5J4 1-248).
T2 sequence: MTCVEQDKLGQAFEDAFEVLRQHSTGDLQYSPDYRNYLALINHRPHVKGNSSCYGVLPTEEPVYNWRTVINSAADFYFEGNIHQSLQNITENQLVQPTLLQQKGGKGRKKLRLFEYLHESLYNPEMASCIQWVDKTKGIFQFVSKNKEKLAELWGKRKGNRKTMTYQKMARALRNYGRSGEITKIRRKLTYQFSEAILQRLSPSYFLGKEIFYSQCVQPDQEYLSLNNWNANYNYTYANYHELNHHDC
To be noted: protein: recombinant; tags: N-terminal GST; dsDNA, one strand shown. In short, it runs like this: as §1

A further assay deals with ELF4 (Homo sapiens, UniProt Q99607 1-663). To be noted: protein: recombinant; tags: N-terminal GST; dsDNA, one strand shown. An outline of the steps:
as §1

Another assay addresses T3, ELK4 (Homo sapiens, UniProt P28324-2 1-405).
T3 sequence: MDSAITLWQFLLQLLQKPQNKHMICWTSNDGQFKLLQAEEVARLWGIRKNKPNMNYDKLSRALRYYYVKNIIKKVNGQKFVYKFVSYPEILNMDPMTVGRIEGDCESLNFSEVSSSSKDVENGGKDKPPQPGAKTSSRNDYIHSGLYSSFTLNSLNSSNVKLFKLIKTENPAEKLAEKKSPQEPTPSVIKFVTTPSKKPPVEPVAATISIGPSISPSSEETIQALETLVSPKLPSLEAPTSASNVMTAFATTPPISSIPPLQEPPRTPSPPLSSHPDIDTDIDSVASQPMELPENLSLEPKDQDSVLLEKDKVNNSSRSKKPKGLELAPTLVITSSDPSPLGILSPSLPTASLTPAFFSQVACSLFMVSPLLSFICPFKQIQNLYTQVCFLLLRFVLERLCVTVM
To be noted: protein: recombinant; tags: N-terminal GST; dsDNA, one strand shown. An outline of the steps: as §1

The target of another assay is T4, ETV2 (Homo sapiens, UniProt O00321 1-342).
T4 sequence: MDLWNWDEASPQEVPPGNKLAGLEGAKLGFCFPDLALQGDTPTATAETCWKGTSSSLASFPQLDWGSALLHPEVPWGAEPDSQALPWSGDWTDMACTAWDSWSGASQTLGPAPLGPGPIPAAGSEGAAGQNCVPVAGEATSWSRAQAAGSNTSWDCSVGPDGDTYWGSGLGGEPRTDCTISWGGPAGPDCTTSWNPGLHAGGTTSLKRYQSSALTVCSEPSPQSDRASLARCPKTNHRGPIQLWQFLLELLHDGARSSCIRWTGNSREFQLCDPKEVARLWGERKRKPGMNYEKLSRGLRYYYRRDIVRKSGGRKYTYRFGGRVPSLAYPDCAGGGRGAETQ
The following applies: protein: recombinant; tags: N-terminal GST; dsDNA, one strand shown. An outline of the steps:
as §1

The target of the next assay is T5, ELF3 (Homo sapiens, UniProt P78545 1-371).
T5 sequence: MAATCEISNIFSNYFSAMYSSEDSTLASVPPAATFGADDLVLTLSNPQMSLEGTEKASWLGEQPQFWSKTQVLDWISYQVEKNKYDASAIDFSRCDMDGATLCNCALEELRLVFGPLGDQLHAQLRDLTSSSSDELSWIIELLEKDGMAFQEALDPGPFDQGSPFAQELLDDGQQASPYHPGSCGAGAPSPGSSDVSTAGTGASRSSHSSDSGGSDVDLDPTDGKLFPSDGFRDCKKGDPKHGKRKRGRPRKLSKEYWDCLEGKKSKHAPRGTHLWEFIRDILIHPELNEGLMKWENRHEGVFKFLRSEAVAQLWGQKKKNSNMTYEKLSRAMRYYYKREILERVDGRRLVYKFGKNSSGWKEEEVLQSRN
The following applies: protein: recombinant; tags: N-terminal GST; dsDNA, one strand shown. An outline of the steps:
as §1

In another assay the target is CRX (Homo sapiens, UniProt O43186 1-299). To be noted: protein: recombinant; tags: N-terminal GST; dsDNA, one strand shown. An outline of the steps: as §1
The next assay has as its target ETV1 (Homo sapiens, UniProt P50549 1-477). To be noted: protein: recombinant; tags: N-terminal GST; dsDNA, one strand shown. An outline of the steps:
as §1

The target of the next assay is T6, ERF (Homo sapiens, UniProt P50548 1-548).
T6 sequence: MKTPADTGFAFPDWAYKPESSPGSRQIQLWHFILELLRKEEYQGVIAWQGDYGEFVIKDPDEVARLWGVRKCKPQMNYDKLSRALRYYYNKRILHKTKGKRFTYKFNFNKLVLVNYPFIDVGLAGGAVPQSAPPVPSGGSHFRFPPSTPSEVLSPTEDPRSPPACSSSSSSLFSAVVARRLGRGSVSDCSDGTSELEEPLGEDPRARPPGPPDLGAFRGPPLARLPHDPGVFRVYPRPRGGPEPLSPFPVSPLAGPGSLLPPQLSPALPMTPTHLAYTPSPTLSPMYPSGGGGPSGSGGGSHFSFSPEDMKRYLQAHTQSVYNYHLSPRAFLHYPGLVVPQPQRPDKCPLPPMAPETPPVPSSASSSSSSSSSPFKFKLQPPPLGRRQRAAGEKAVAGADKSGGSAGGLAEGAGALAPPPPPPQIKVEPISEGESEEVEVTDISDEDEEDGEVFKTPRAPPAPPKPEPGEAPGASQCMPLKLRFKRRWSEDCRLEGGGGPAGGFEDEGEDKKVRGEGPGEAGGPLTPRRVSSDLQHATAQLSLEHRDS
To be noted: protein: recombinant; tags: N-terminal GST; dsDNA, one strand shown. An outline of the steps:
as §1

The target in the next assay is T7, ETV3L (Homo sapiens, UniProt Q6ZN32 1-361).
T7 sequence: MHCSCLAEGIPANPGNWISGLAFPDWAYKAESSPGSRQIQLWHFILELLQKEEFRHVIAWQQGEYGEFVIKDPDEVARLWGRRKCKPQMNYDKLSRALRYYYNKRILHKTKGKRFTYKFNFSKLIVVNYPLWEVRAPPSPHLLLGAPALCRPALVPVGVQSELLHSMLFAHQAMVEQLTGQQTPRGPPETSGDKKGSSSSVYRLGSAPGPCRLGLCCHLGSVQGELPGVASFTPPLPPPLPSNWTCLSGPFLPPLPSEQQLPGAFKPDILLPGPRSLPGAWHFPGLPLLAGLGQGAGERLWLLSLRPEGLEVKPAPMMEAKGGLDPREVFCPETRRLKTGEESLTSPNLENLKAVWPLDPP
The following applies: protein: recombinant; tags: N-terminal GST; dsDNA, one strand shown. An outline of the steps:
as §1

Another assay deals with T8, ETS2 (Homo sapiens, UniProt P15036 1-469).
T8 sequence: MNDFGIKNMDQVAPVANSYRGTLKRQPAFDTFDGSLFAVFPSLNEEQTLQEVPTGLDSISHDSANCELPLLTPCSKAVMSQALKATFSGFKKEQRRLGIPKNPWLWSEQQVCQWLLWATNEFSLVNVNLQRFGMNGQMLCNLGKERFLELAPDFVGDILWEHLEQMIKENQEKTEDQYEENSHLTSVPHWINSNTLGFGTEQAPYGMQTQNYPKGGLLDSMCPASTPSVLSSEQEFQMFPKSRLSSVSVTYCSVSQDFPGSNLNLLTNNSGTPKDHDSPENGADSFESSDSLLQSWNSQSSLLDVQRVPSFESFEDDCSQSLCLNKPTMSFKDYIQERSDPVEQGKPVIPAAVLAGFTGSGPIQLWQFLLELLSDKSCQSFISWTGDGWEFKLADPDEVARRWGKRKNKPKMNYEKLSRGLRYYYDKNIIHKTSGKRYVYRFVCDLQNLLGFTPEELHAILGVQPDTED
The following applies: protein: recombinant; tags: N-terminal GST; dsDNA, one strand shown. An outline of the steps:
as §1

For the next assay, the target named is T9, SPDEF (Homo sapiens, UniProt O95238 1-335).
T9 sequence: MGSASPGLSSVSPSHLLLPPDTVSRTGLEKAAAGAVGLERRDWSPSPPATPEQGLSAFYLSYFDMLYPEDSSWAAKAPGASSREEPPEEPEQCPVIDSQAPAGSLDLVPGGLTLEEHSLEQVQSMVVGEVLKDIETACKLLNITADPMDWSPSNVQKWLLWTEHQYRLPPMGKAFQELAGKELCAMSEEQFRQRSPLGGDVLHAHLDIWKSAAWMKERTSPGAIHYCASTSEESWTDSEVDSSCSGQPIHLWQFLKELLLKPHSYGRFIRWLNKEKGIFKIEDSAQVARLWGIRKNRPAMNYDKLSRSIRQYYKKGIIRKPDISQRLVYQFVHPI
The following applies: protein: recombinant; tags: N-terminal GST; dsDNA, one strand shown. An outline of the steps:
as §1

Another assay has as its target T10, ETV7 (Homo sapiens, UniProt Q9Y603 1-341).
T10 sequence: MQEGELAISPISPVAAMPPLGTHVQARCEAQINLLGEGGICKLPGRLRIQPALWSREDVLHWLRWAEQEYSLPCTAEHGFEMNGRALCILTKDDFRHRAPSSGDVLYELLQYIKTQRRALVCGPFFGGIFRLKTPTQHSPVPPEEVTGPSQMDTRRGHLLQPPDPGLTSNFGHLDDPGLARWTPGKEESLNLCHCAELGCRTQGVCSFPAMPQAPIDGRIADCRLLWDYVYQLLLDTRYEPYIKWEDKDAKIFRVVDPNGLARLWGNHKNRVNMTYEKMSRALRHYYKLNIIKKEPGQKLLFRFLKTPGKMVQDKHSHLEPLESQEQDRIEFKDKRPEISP
To be noted: protein: recombinant; tags: N-terminal GST; dsDNA, one strand shown. In short, it runs like this: as §1

The next assay has as its target T11, ELF5 (Homo sapiens, UniProt Q9UKW6-2 1-255).
T11 sequence: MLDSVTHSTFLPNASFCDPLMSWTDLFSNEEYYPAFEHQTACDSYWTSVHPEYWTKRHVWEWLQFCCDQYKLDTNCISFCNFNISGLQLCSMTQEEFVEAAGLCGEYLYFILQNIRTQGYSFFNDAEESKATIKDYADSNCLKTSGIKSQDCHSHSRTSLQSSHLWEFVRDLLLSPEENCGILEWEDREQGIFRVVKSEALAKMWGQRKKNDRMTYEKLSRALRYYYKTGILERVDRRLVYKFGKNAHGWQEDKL
To be noted: protein: recombinant; tags: N-terminal GST; dsDNA, one strand shown. In short, it runs like this:
as §1

Another assay has as its target T12, ETV3 (Homo sapiens, UniProt P41162-2 1-143).
T12 sequence: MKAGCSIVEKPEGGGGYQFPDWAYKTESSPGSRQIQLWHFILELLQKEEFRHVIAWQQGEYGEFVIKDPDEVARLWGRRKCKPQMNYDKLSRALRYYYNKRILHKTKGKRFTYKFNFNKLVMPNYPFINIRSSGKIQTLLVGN
The following applies: protein: recombinant; tags: N-terminal GST; dsDNA, one strand shown. An outline of the steps: as §1

For the next assay, the target named is ETV6 (Homo sapiens, UniProt P41212 1-452). The following applies: protein: recombinant; tags: N-terminal GST; dsDNA, one strand shown. An outline of the steps:
as §1

Sequence of ETV5 (P41161 whole entry): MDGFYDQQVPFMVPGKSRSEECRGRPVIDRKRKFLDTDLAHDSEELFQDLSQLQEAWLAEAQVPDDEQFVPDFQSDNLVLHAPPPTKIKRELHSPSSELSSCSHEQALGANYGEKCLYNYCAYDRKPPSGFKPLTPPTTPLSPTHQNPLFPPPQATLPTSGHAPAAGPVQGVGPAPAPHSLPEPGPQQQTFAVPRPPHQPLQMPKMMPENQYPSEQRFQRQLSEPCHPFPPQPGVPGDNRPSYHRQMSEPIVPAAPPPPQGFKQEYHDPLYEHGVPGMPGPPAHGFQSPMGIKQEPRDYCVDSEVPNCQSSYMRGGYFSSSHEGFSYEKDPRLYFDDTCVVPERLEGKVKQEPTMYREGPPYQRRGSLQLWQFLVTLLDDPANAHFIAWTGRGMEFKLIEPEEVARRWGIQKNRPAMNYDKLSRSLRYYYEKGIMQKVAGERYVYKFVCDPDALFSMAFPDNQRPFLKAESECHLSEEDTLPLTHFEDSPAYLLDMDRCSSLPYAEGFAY
Sequence of ETV1 (P50549 whole entry): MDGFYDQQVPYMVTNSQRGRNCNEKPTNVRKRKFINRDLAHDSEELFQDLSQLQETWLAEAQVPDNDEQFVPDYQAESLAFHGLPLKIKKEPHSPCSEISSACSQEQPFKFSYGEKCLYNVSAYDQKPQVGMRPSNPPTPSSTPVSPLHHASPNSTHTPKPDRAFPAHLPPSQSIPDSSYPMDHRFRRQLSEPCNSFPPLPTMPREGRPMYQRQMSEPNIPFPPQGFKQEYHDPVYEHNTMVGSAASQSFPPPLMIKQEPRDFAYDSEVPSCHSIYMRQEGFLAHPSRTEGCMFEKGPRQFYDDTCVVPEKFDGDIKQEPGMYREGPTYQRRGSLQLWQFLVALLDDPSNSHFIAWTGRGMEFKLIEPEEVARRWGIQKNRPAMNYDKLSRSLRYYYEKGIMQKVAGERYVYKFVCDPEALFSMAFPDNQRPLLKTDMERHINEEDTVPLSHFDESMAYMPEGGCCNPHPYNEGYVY
Sequence of ETV6 (P41212 whole entry): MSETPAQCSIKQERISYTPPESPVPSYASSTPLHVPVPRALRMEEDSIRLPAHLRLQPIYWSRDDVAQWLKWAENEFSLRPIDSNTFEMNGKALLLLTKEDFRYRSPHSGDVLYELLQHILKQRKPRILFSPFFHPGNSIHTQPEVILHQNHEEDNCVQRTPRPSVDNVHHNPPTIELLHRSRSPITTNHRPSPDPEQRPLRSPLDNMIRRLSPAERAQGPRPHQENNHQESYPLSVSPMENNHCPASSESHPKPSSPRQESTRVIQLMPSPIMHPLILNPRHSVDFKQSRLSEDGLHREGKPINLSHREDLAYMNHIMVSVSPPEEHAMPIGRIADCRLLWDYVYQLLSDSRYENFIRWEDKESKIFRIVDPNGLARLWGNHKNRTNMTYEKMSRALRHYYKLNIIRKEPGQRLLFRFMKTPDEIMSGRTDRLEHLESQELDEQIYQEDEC
Sequence of HSF1 (Q00613 whole entry): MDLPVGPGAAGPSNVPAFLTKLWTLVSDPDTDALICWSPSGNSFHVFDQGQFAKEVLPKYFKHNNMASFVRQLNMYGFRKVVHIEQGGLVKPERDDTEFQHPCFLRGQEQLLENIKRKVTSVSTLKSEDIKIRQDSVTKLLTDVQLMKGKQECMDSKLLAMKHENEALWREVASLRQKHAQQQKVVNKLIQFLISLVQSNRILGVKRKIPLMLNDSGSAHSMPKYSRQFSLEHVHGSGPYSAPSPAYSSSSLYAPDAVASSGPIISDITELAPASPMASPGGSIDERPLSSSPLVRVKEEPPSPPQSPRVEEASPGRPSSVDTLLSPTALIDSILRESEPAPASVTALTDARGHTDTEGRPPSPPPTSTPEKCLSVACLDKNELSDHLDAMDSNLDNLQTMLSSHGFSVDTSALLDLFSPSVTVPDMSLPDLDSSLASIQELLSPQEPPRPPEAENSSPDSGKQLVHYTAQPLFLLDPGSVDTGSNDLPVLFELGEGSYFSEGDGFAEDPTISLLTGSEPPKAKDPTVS
Sequence of CRX (O43186 whole entry): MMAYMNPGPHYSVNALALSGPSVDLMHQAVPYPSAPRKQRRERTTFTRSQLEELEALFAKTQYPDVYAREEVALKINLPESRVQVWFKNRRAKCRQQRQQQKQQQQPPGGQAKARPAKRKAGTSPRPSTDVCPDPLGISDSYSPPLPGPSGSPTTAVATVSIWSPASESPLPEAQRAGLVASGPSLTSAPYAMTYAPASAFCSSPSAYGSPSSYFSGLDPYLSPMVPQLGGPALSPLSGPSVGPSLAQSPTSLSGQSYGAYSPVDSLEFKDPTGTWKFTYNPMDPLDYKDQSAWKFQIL
Sequence of ELF4 (Q99607 whole entry): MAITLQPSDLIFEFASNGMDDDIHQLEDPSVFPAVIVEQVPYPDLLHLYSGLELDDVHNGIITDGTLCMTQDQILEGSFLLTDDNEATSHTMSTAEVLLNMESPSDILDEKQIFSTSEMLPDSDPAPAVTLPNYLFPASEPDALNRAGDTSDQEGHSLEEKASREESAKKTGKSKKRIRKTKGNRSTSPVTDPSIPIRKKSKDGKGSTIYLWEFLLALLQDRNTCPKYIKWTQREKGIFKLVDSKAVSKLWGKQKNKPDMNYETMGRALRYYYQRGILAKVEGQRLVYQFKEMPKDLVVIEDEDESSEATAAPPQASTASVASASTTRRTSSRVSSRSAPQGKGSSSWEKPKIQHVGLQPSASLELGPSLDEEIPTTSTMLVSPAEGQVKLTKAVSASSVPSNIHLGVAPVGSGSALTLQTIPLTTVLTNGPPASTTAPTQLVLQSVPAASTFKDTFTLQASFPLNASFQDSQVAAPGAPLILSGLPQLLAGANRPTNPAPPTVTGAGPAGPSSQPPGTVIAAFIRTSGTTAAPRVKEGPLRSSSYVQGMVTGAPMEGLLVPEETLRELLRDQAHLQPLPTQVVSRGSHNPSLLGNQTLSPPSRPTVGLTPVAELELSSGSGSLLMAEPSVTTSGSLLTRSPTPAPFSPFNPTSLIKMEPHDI

With TTCAAC, the binding signal in the assay with FEV was 1.29 fold enrichment (6-mer frequency, TF over GST control); in the assay with ETV5, 1.29 fold enrichment (6-mer frequency, TF over GST control); with HSF1 it was 1.14 fold enrichment (6-mer frequency, TF over GST control); in the assay with SPIC, 1.24 fold enrichment (6-mer frequency, TF over GST control); with ELF4 it was 1.28 fold enrichment (6-mer frequency, TF over GST control); in the assay with ELK4, 1.33 fold enrichment (6-mer frequency, TF over GST control). Moreover, the binding signal is 1.31 fold enrichment (6-mer frequency, TF over GST control) with ETV2; 1.38 fold enrichment (6-mer frequency, TF over GST control) in the assay with ELF3; 1.15 fold enrichment (6-mer frequency, TF over GST control) with CRX; 1.35 fold enrichment (6-mer frequency, TF over GST control) with ETV1; 1.31 fold enrichment (6-mer frequency, TF over GST control) in the assay with ERF; 1.16 fold enrichment (6-mer frequency, TF over GST control) in the assay with ETV3L. In addition, the binding signal in the assay with ETS2 is 1.29 fold enrichment (6-mer frequency, TF over GST control); with SPDEF, 1.28 fold enrichment (6-mer frequency, TF over GST control); with ETV7, 1.19 fold enrichment (6-mer frequency, TF over GST control); with ELF5 it was 1.27 fold enrichment (6-mer frequency, TF over GST control); with ETV3 it was 1.32 fold enrichment (6-mer frequency, TF over GST control); with ETV6, 1.19 fold enrichment (6-mer frequency, TF over GST control).
